For assay [1], the system named is Wnt5a (protein binding on small-molecule microarray). Nature of the assay: Wnt5a binders on small-molecule microarray, primary screen, biophysical, 635/667 nm fluorescence (AID 1142).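 Further: fluorescence read at 667 nm with signal to noise per printed feature.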 The settings on record: 635 nm fluorescence, higher = more signal.
Assay [2] is described as follows: cell viability in Huh7 cells, primary screen, cytotoxicity control for HCV replication inhibitor project, CellTiter-Glo luminescence, basal, 48 h (AID 1143).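 Further: Huh7 hepatoma cells carrying a hepatitis C replication reporter with no stimulus; test concentration not given here.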 The conditions noted are these: Huh7 HCV replicon, higher = more signal, called active from +8 up or from −8 down.
Assay [3] is described as follows: P. aeruginosa biofilm formation inhibitors, primary screen, PAO1 strain, BacTiter-Glo luminescence, LB-PBS (AID 1144). The conditions noted are these: 12 h, higher = more signal.
Assay [4] can be described thus: CREB reporter modulators without forskolin, primary screen, cell-based, PC12, CRE-LacZ reporter, unstimulated (AID 1145). The conditions noted are these: no forskolin, luminescence, 4.5 h, higher = more signal, called active from +8 up or from −8 down.
The nature of assay [5]: CREB reporter modulators under forskolin, primary screen, cell-based, PC12, CRE-LacZ reporter, forskolin-stimulated (AID 1146).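 Further: PC12 cells with 6xCRE LacZ reporter stimulated by forskolin 10 µM; beta-galactosidase reporter signal reflecting CREB driven transcription.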 The conditions noted are these: luminescence, 4.5 h, higher = more signal, called active from +8 up or from −8 down.
For assay [6], the target named is Streptavidin (Streptomyces avidinii) (UniProt P22629). As to the kind of experiment: streptavidin binders on small-molecule microarray, primary screen, artefact control for SMM compound annotation, biophysical, 635/667 nm fluorescence (AID 1147).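 Further: signal reflects streptavidin binding to arrayed compounds as a control protein.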 The conditions noted are these: streptavidin binding, higher = more signal.
Assay [7] is described as follows: small-molecule binders of probe aInhba, primary screen, biochemical, small-molecule microarray, 635/667 nm fluorescence (AID 1148).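 Further: score merges 667nm spot fluorescence with signal-to-noise for antibody binding to printed compounds.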 The settings on record: higher = more signal.
Assay [8] has as its target Torsin-1A (Homo sapiens) (UniProt O14656). Nature of the assay: torsin A binders from cell lysate, primary screen, small-molecule microarray, wild-type, 635/667 nm (AID 1149). The settings on record: COS7 hTOR1A-WT lysate, 635 nm fluorescence, higher = more signal.
Assay [9] has the same target. As to the kind of experiment: small-molecule binders of mutant TOR1A in lysate, primary screen, cell lysate, small-molecule microarray, COS7 lysate, 635/667 nm fluorescence (AID 1150).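 Further: score pools 667 nm emission and signal to noise measuring lysate protein binding.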 The settings on record: COS7 hTOR1A mutant lysate, 635 nm fluorescence, higher = more signal.
For assay [10], the system named is Sonic hedgehog protein (Shh). Nature of the assay: small-molecule binders of Shh protein, primary screen, biochemical, small-molecule microarray, 635/667 nm fluorescence (AID 1151).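 Further: Shh protein binding to compounds spotted on small-molecule microarray slides; score combines spot fluorescence intensity with signal-to-noise across triplicate slides.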 The settings on record: small-molecule microarray binding, 635 nm fluorescence; higher = more signal.

SMILES strings stand for the structures. Calls of active or inactive are those of the source. Unless noted, how the calls were made is not given here.

The record followed here is PubChem BioAssay.

Sequence of Streptavidin (Streptomyces avidinii) (P22629 whole entry, looked up): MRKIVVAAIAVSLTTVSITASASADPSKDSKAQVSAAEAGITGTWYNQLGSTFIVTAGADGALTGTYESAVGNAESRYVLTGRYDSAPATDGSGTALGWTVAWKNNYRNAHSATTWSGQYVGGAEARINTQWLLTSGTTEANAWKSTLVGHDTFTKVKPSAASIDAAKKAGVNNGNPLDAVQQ
Sequence of Torsin-1A (Homo sapiens) (O14656 whole entry, looked up): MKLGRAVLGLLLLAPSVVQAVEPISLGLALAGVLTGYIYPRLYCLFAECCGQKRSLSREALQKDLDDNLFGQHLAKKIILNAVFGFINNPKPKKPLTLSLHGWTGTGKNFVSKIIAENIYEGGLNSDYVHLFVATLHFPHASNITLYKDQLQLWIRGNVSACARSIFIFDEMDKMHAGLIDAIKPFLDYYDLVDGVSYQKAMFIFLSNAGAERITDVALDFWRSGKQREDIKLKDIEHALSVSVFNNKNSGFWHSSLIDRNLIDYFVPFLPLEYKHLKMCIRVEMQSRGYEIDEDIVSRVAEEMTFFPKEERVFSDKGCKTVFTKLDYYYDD

With `COc1ccc(C#Cc2ccc3c(c2)[C@]2(C(=O)N3)[C@H](C(=O)O)[C@H]3C(=O)O[C@H](c4ccccc4)[C@H](c4ccccc4)N3[C@@H]2c2ccccc2OCCO)cc1`, the composite z-score is 0.119 in [1]; 0.904 in assay [6]; -0.413 in assay [7]; 0.65 with Torsin-1A (Homo sapiens) [8]; 0.643 in the assay with Torsin-1A (Homo sapiens) [9]; 1.63 in assay [10]. Moreover, the z-score in [2] was -5.87 (inactive); in assay [3], -1.75 (inactive); in assay [4] it was 1.43 (inactive); in assay [5] it was 4.81 (inactive).

Turning to `[N-]=[N+]=Nc1ccccc1C[C@@]1(C(=O)NCc2ccccc2)N=C(c2ccc(OCCCO)cc2)O[C@@H]1c1ccccc1N=[N+]=[N-]`, the composite z-score came out at 0.897 in assay [1]; 0.905 in assay [6]; 0.767 in [7]; 0.123 with Torsin-1A (Homo sapiens) [8]; 0.388 with Torsin-1A (Homo sapiens) [9]; 0.473 in [10]. In addition, the z-score in [2] is -5.79 (inactive); in assay [3] it was -0.424 (inactive); in [4], 0.596 (inactive); in [5] it was -2.3 (inactive).

`CCCCCCc1nc(Cc2cc(OC)c(OC)c(OC)c2)cc2c1[Si](C(C)C)(C(C)C)O[C@H]2c1ccccc1`: the composite z-score in [1] is -0.0493; in assay [6], 0.0406; in assay [7], -0.154; with Torsin-1A (Homo sapiens) [8], 0.128; in the assay with Torsin-1A (Homo sapiens) [9], -0.155; in assay [10], 1.19. For the same molecule, the z-score in assay [2] is -2.1 (inactive); in [3], 0.129 (inactive); in assay [4] it was 0.367 (inactive); in [5], 0.0748 (inactive).

As to `CC(C)=CCCC=C(C)C(O)C1C=CC2C(=O)N(c3ccccc3)C(=O)C2N1Nc1ccc(C#N)cc1` (stereo not given), the composite z-score in [1] is 0.218; in [6], 0.555; in assay [7], 0.0841; with Torsin-1A (Homo sapiens) [8], 0.0747; in the assay with Torsin-1A (Homo sapiens) [9] it was 0.536; in assay [10], 0.335. For the same molecule, the z-score in assay [2] is -2.81 (inactive); in assay [3] it was -1.21 (inactive); in assay [4], 1.39 (inactive); in [5], -0.35 (inactive).

For `C=CCC(OC(C)=O)[C@@H]1[C@@H](N(Cc2cc3ccccc3o2)C(=O)Cc2ccc(OC)cc2)c2cc(OCCCO)ccc2N1C(=O)c1ccc2ccccc2n1` (stereo not given in full), the composite z-score in assay [1] is -0.124; in assay [6], 0.229; in assay [7], -0.0103; with Torsin-1A (Homo sapiens) [8], 0.135; with Torsin-1A (Homo sapiens) [9] it was -0.136; in [10], 0.0685. Further, the z-score in assay [2] was -1.03 (inactive); in assay [3], 0.267 (inactive); in [4], 4.52 (inactive); in [5], -0.24 (inactive).

For `C=C(C)[C@@H]1CC=C(C(O)C2C=CC3C(=O)N(c4ccccc4)C(=O)C3N2Nc2ccc([N+](=O)[O-])cc2)CC1` (stereo not given in full), the composite z-score in [1] was 0.331; in [6], 1.5; in assay [7], 0.19; in the assay with Torsin-1A (Homo sapiens) [8], 0.875; in the assay with Torsin-1A (Homo sapiens) [9], 0.685; in assay [10] it was 1.11. Besides, the z-score in [2] is -1.14 (inactive); in [3], -1.4 (inactive); in assay [4] it was -0.527 (inactive); in [5] it was -0.605 (inactive).

For `CC1CC/C=C\[C@H]2OC34C=CCN(CCN5CCOCC5)C(=O)[C@H]3N(CCCO)C(=O)[C@@H]4C2C(=O)O1` (stereo not given in full), the composite z-score in [1] was -0.239; in [6], -0.601; in [7], -0.154; with Torsin-1A (Homo sapiens) [8] it was -0.0243; in the assay with Torsin-1A (Homo sapiens) [9], 0.0876; in assay [10], 0.624. The z-score is 0.0123 (inactive) in [2], 1.13 (inactive) in assay [3], -0.887 (inactive) in assay [4] and -0.0703 (inactive) in assay [5].

For `CC(C)(C)OC(=O)CC[C@@]1(C(=O)NCCN2CCOCC2)N=C(c2ccc(OCCCO)cc2)O[C@@H]1c1ccccc1CN=[N+]=[N-]`, the composite z-score was -0.119 in assay [1]; 1.01 in assay [6]; -0.0494 in assay [7]; -0.428 with Torsin-1A (Homo sapiens) [8]; 0.467 with Torsin-1A (Homo sapiens) [9]; -0.919 in assay [10]. The z-score in [2] is 0.0704 (inactive); in assay [3], -0.495 (inactive); in assay [4], -0.277 (inactive); in assay [5], 0.54 (inactive).

Take `COCCOC(=O)N1C(=O)[C@@]2(c3cc(C#CCCO)ccc31)[C@H](C(N)=O)[C@H]1C(=O)O[C@H](c3ccccc3)[C@H](c3ccccc3)N1[C@@H]2c1ccccc1OCCO`: the composite z-score in assay [1] is 0.119; in [6], 0.612; in assay [7], 0.017; in the assay with Torsin-1A (Homo sapiens) [8], 0.69; with Torsin-1A (Homo sapiens) [9], 0.791; in assay [10], 1.13. In addition, the z-score in assay [2] was -3.54 (inactive); in assay [3] it was 0.00875 (inactive); in assay [4], 0.0695 (inactive); in assay [5] it was -0.29 (inactive).

On to `CN(C)CCCC[C@@H]1NC(=O)[C@@H]2C[C@H](C(=O)NCCCCCCNC(=O)CS)[C@H](c3ccc(O)cc3)N2C1=O`, for which the composite z-score is 0.412 in assay [1]; -0.406 in assay [6]; 0.257 in assay [7]; 0.71 with Torsin-1A (Homo sapiens) [8]; 0.702 in the assay with Torsin-1A (Homo sapiens) [9]; 1.62 in assay [10]. Also, the z-score was -0.211 (inactive) in assay [2], -0.525 (inactive) in assay [3], 0.549 (inactive) in [4] and 0.375 (inactive) in assay [5].

On to `O=C1N(Cc2ccccc2)c2ccccc2C[C@@]12COC(c1ccc(OCCCO)cc1)=N2`, for which the composite z-score in assay [1] is 0.82; in [6], 0.431; in assay [7], 0.397; in the assay with Torsin-1A (Homo sapiens) [8] it was 0.492; in the assay with Torsin-1A (Homo sapiens) [9] it was 1.03; in [10], 0.383. The z-score in [2] is -3.39 (inactive); in assay [3], -0.576 (inactive); in [4] it was 2.41 (inactive); in assay [5] it was -0.914 (inactive).

Consider `C=C(COC)C(=O)CC[C@@H](OC(=O)c1ccccc1-c1ccccc1C(=O)O)c1ccc(OCCO)cc1`, for which the composite z-score in assay [1] is 0.238; in assay [6] it was -0.986; in assay [7] it was 0.0018; with Torsin-1A (Homo sapiens) [8], -0.0281; with Torsin-1A (Homo sapiens) [9] it was 1.15; in assay [10], 1.86. Moreover, the z-score in assay [2] is -0.043 (inactive); in assay [3], -0.147 (inactive); in assay [4], 0.727 (inactive); in assay [5] it was 1.36 (inactive).

On to `C=CCC(OC(C)=O)[C@@H]1[C@@H](N(Cc2cccc3ccccc23)C(=O)Cc2ccc(OC)cc2)c2cc(OCCCO)ccc2N1C(=O)c1ccc2ccccc2c1` (stereo not given in full), for which the composite z-score is -0.186 in assay [1]; 0.172 in [6]; -0.152 in [7]; 0.794 with Torsin-1A (Homo sapiens) [8]; -0.118 with Torsin-1A (Homo sapiens) [9]; 0.239 in assay [10]. Further, the z-score in assay [2] was -3.04 (inactive); in assay [3], -0.719 (inactive); in assay [4], 0.0458 (inactive); in assay [5] it was -0.383 (inactive).

Consider `CC(C)NC(=O)[C@@H]1c2ccccc2C(=O)N(Cc2ccccc2C(F)(F)F)[C@H]1c1ccc(CO)cc1`, for which the composite z-score in assay [1] was -0.0854; in [6] it was -0.962; in assay [7], -0.169; with Torsin-1A (Homo sapiens) [8], -0.371; with Torsin-1A (Homo sapiens) [9], 0.0029; in assay [10] it was -0.214. For the same molecule, the z-score in assay [2] is -2.26 (inactive); in [3], -0.949 (inactive); in [4], -0.179 (inactive); in assay [5], 1.71 (inactive).
